Source: PubChem BioAssay (NCATS)
Records with an inconclusive call do not appear. A number with no mark means an inactive call. Activity calls are given as the source filed them. The call rests on the fitted dose curve; in most records, active means well fitted inhibition curve with a large enough effect; inconclusive means small, poorly fitted or top-dose-only effect; inactive means flat fitted curve, though single readings scatter.

system: CP329; experiment: qHTS profiling for inhibitors of Plasmodium falciparum proliferation (AID 504749); further: nearly all actives have a fitted effect of over 60% in size;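 on activity, negative = inhibition: 0% = DMSO vehicle and full inhibition = artemisinin control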; details: P. falciparum in erythrocytes, SYBR Green DNA, 72 h; series mostly up to 28.7 µM; activity, negative = inhibition: at the top concentration
Summary of the method: (§1)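 Readout was DNA-dye fluorescence from lysed cultures, ex 485/em 535 nm. Parasitized red cells had grown 72 h with compound; data scaled between 0.29 uM artemisinin and DMSO wells and corrected using vehicle-only plates.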
Potency means the concentration at half of the fitted maximal effect.

Row | Compound | activity, negative = inhibition | Potency
1 | CN1CCN(C2=Nc3ccccc3Sc3ccc(Cl)cc32)CC1 | -17.6% | 
2 | CN1CCN(c2cc3c(cc2F)c(=O)c(C(=O)O)cn3-c2ccc(F)cc2)CC1 | -11.8% | 
3 | NCc1ccccc1Sc1ccccc1CO | -17.1% | 
4 | O=C(c1ccc(F)cc1)C1CCN(CCn2c(=S)[nH]c3ccccc3c2=O)CC1 |  | 6.75 µM (active)
5 | CN1CCN(c2c(F)cc3c(=O)c(C(=O)O)cn4c3c2SCC4)CC1 | -17.7% | 
6 | COc1ccc(C(=O)c2ccccc2O)c(O)c1 | 4.09% [at 12.8 µM] | 
7 | CCc1ccc(C(=O)C(C)CN2CCCCC2)cc1 (configuration not stated) | -6.44% | 
8 | Oc1c(Cl)cc(Cl)c(Cl)c1Cc1c(O)c(Cl)cc(Cl)c1Cl |  | 13.5 µM (active)
9 | C#C[C@]1(O)CC[C@H]2[C@@H]3CCC4=CC(=O)CC[C@@H]4[C@H]3CC[C@@]21CC | -0.843% | 
10 | FC1(F)C(F)(F)C(F)(F)C2(F)C(F)(F)C(F)(F)C(F)(F)C(F)(F)C2(F)C1(F)F (configuration not stated) | 0.611% | 
11 | CC(C)[N+](C)(C)CC(O)COc1cccc2ccccc12 (configuration not stated) | -27.9% | 
12 | CCCc1ncc(C[n+]2ccccc2C)c(N)n1 | 4.31% [at 12.8 µM] | 
13 | O=C(O)C1(C(=O)O)CCC1.[NH2-].[NH2-].[Pt+2] | 1.77% | 
14 | Cc1cc(CC(=O)O)c(C)n1-c1ccc(Cl)cc1 | -12% | 
15 | O=C(Oc1cccc2cccnc12)c1ccccc1 | -12.6% | 
16 | C[N+]1(C)CCC(=C(c2ccccc2)c2ccccc2)CC1 | -15.8% [at 12.8 µM] | 
17 | Cc1ccc(O)c([C@H](CCN(C(C)C)C(C)C)c2ccccc2)c1 |  | 13.5 µM (active)

Row | Compound | activity, negative = inhibition | Potency
18 | O=C(O)c1ccc(S(=O)(=O)N(Cl)Cl)cc1 | -4.21% | 
19 | CN(C)CCC[C@@]1(c2ccc(F)cc2)OCc2cc(C#N)ccc21 | -6.49% | 
20 | Cc1ccc2c(Br)cc(Br)c(O)c2n1 |  | 15.1 µM (active)
21 | N=C(N)N1CCc2ccccc2C1 | -1.6% | 
22 | O=[N+]([O-])c1cccc(S(=O)(=O)NCCNS(=O)(=O)c2cccc([N+](=O)[O-])c2)c1 | -25.6% | 
23 | COc1ccc(C(=O)c2ccccc2)c(O)c1 | 1.13% | 
24 | COc1cc(C(=O)N2CCCCCCC2)cc(OC)c1OC | 13.4% | 
25 | Cc1cccc(C)c1NC(=O)c1ccccc1C(=O)O | -2.05% | 
26 | CC(=O)NCCCCCC(=O)O | -20.2% | 
27 | Cc1cccc(C)c1NC(=O)CN1CCCC1 | -8.35% | 
28 | CCOC(=O)c1c(N)sc2c1CCN(Cc1ccccc1)C2 |  | 4.78 µM (active)
29 | CC(C)NCC(O)c1ccc2ccccc2c1 (configuration not stated) | -27% | 
30 | NC(N)=NCc1cccc(I)c1 | -13.5% | 
31 | COc1cc(O)c(C(=O)c2ccccc2)cc1S(=O)(=O)O | 4.15% | 
32 | CC(C)(C)CC(C)(C)c1ccc(O)c(-n2nc3ccccc3n2)c1 | 2.52% | 
33 | Oc1ccc(Cl)cc1Cc1cc(Cl)ccc1O | -21% | 

system: CP335; experiment: as above; details: P. falciparum in erythrocytes, SYBR Green DNA, 72 h; series mostly up to 28.7 µM; activity, negative = inhibition: at the top concentration
Summary of the method: as §1

Row | Compound | activity, negative = inhibition | Potency
34 | COc1ccc(C(=O)c2ccccc2O)c(O)c1 | -0.615% [at 12.8 µM] | 
35 | CCc1ccc(C(=O)C(C)CN2CCCCC2)cc1 (configuration not stated) | -5.2% | 
36 | CCCN(CCc1cccs1)[C@H]1CCc2c(O)cccc2C1 |  | 8.49 µM (active)
37 | C#C[C@]1(O)CC[C@H]2[C@@H]3CCC4=CC(=O)CC[C@@H]4[C@H]3CC[C@@]21CC | -18.6% | 
38 | NC(N)=NN=C(/C=C/c1ccc([N+](=O)[O-])o1)/C=C/c1ccc([N+](=O)[O-])o1 |  | 4.78 µM (active)
39 | FC1(F)C(F)(F)C(F)(F)C2(F)C(F)(F)C(F)(F)C(F)(F)C(F)(F)C2(F)C1(F)F (configuration not stated) | 3.97% | 
40 | CC(C)[N+](C)(C)CC(O)COc1cccc2ccccc12 (configuration not stated) |  | 9.53 µM (active)
41 | O=C(O)C1(C(=O)O)CCC1.[NH2-].[NH2-].[Pt+2] | 0.408% | 
42 | O=C(Oc1cccc2cccnc12)c1ccccc1 | -7.13% | 
43 | Cc1ccc(O)c([C@H](CCN(C(C)C)C(C)C)c2ccccc2)c1 |  | 5.36 µM (active)
44 | O=C(O)c1ccc(S(=O)(=O)N(Cl)Cl)cc1 | 10.4% | 
45 | CN(C)CCC[C@@]1(c2ccc(F)cc2)OCc2cc(C#N)ccc21 | -8.9% | 
46 | N=C(N)N1CCc2ccccc2C1 | -0.105% | 
47 | COc1cc(C(=O)N2CCCCCCC2)cc(OC)c1OC | 6.4% | 
48 | Cc1cccc(C)c1NC(=O)c1ccccc1C(=O)O | 4.54% | 
49 | CC(=O)NCCCCCC(=O)O | -1.74% | 
50 | Cc1ncc(CO)c(C=O)c1O | 5.28% | 
51 | O=C1C(=O)c2ccccc2C(O)=C1C1CCC(c2ccc(Cl)cc2)CC1 (configuration not stated) |  | 0.0032 µM (active)
52 | Cc1cccc(C)c1NC(=O)CN1CCCC1 | 3.2% | 
53 | CCOC(=O)c1c(N)sc2c1CCN(Cc1ccccc1)C2 |  | 4.26 µM (active)
54 | CC(C)NCC(O)c1ccc2ccccc2c1 (configuration not stated) |  | 12 µM (active)
55 | Oc1ccc(Cl)cc1Cc1cc(Cl)ccc1O | -13.1% | 

system: DFO2036; experiment: as above; details: P. falciparum in erythrocytes, SYBR Green DNA, 72 h; series mostly up to 28.7 µM; activity, negative = inhibition: at the top concentration
Summary of the method: as §1

Row | Compound | activity, negative = inhibition | Potency
56 | CN1CCN(C2=Nc3ccccc3Sc3ccc(Cl)cc32)CC1 | -15.6% | 
57 | NCc1ccccc1Sc1ccccc1CO | -15.9% | 
58 | O=C(c1ccc(F)cc1)C1CCN(CCn2c(=S)[nH]c3ccccc3c2=O)CC1 |  | 5.62 µM (active)
59 | COc1ccc(C(=O)c2ccccc2O)c(O)c1 | -10.2% [at 12.8 µM] | 
60 | CCc1ccc(C(=O)C(C)CN2CCCCC2)cc1 (configuration not stated) | -6.12% | 
61 | CCCN(CCc1cccs1)[C@H]1CCc2c(O)cccc2C1 |  | 10 µM (active)
62 | C#C[C@]1(O)CC[C@H]2[C@@H]3CCC4=CC(=O)CC[C@@H]4[C@H]3CC[C@@]21CC | -1.83% | 
63 | NC(N)=NN=C(/C=C/c1ccc([N+](=O)[O-])o1)/C=C/c1ccc([N+](=O)[O-])o1 |  | 11.2 µM (active)
64 | FC1(F)C(F)(F)C(F)(F)C2(F)C(F)(F)C(F)(F)C(F)(F)C(F)(F)C2(F)C1(F)F (configuration not stated) | 6.37% | 
65 | CCCc1ncc(C[n+]2ccccc2C)c(N)n1 | 0.324% [at 12.8 µM] | 
66 | O=C(O)C1(C(=O)O)CCC1.[NH2-].[NH2-].[Pt+2] | -0.525% | 
67 | Cc1cc(CC(=O)O)c(C)n1-c1ccc(Cl)cc1 | -10.9% | 
68 | O=C(Oc1cccc2cccnc12)c1ccccc1 | -18.3% | 
69 | CN(C)C(=O)Nc1ccc(Cl)c(Cl)c1 | -23.1% | 
70 | C[N+]1(C)CCC(=C(c2ccccc2)c2ccccc2)CC1 | -12.9% [at 12.8 µM] | 
71 | Cc1ccc(O)c([C@H](CCN(C(C)C)C(C)C)c2ccccc2)c1 |  | 5.01 µM (active)

Row | Compound | activity, negative = inhibition | Potency
72 | O=C(O)c1ccc(S(=O)(=O)N(Cl)Cl)cc1 | 14.1% | 
73 | CN(C)CCC[C@@]1(c2ccc(F)cc2)OCc2cc(C#N)ccc21 | -23.3% | 
74 | Cc1ccc2c(Br)cc(Br)c(O)c2n1 |  | 10 µM (active)
75 | N=C(N)N1CCc2ccccc2C1 | 8.44% | 
76 | O=[N+]([O-])c1cccc(S(=O)(=O)NCCNS(=O)(=O)c2cccc([N+](=O)[O-])c2)c1 | -23.7% | 
77 | COc1ccc(C(=O)c2ccccc2)c(O)c1 | -22.7% | 
78 | COc1cc(C(=O)N2CCCCCCC2)cc(OC)c1OC | 1.15% | 
79 | Cc1cccc(C)c1NC(=O)c1ccccc1C(=O)O | 13.2% | 
80 | CC(=O)NCCCCCC(=O)O | 10.4% | 
81 | Cc1ncc(CO)c(C=O)c1O | -11.9% | 
82 | O=C1C(=O)c2ccccc2C(O)=C1C1CCC(c2ccc(Cl)cc2)CC1 (configuration not stated) |  | 0.0032 µM (active)
83 | Cc1cccc(C)c1NC(=O)CN1CCCC1 | -14.7% | 
84 | CCOC(=O)c1c(N)sc2c1CCN(Cc1ccccc1)C2 |  | 7.08 µM (active)
85 | NC(N)=NCc1cccc(I)c1 | -29.9% | 
86 | COc1cc(O)c(C(=O)c2ccccc2)cc1S(=O)(=O)O | -24.6% | 
87 | Oc1ccc(Cl)cc1Cc1cc(Cl)ccc1O | -29% | 
